Assay in all cases: qHTS profiling for inhibitors of Plasmodium falciparum proliferation (AID 504749); also: nearly all actives have a fitted effect of over 60% in size
Conditions in all cases: P. falciparum in erythrocytes, SYBR Green DNA, 72 h; series mostly up to 28.7 µM
In general terms: In qHTS, concentration-response curves come from the screen itself.

One test has as its system ATS95. In short, it runs like this: (§1)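 Infected RBCs, 0.3% parasitemia/2.5% Hct final; cpd 72 h, 37 C, 5% CO2; lysis buffer with saponin/triton/SYBR Green I, o/n RT dark; FI 485/535; norm. to artemisinin (0.29 uM) and DMSO.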
The next test relates to C2A. In short, it runs like this:
as §1

The test system of another test is CP185. In short, it runs like this: as §1
Another test relates to CP191. In short, it runs like this: as §1
The test system of a further test is CP192. The procedure, abridged: as §1
For a further test, the system named is CP194. The procedure, abridged: as §1
In another test the test system is CP201. In short, it runs like this: as §1
The next test relates to CP203. In short, it runs like this:
as §1

Another test has as its system CP211. The procedure, abridged: as §1
The next test relates to CP215. The procedure, abridged: as §1
A further test deals with CP217. The procedure, abridged: as §1
The subject of another test is CP237. In short, it runs like this: as §1
The test system of the next test is CP238. In short, it runs like this:
as §1

Another test deals with CP247. The procedure, abridged:
as §1

The test system of a further test is CP250. In short, it runs like this: as §1
The next test concerns CP252. The procedure, abridged:
as §1

The test system of a further test is CP256. In short, it runs like this:
as §1

In the next test the test system is CP262. The procedure, abridged:
as §1

Another test concerns CP265. The procedure, abridged:
as §1

The test system of a further test is CP260. In short, it runs like this:
as §1

Each structure is given as a SMILES string. Inconclusive results are not listed. The source made the active and inactive calls. Calls follow the shape of the dose curve; as a rule, active = well fitted inhibition curve with a large enough effect; inconclusive = small, poorly fitted or top-dose-only effect; inactive = flat fitted curve, though single readings scatter.
Potency is read from the fitted curve at half-maximal effect.

On to `COc1ccccc1N1CCNCC1`, for which the Potency result with ATS95, in the test with C2A, in the test on CP185, in the test with CP191, in the test with CP192 and with CP194 was “inactive” each time. Besides, the Potency result in the test on CP201, in the test with CP203, in the test on CP211, in the test on CP215, in the test on CP217 and with CP237 was “inactive” each time. The Potency result with CP238, with CP247, in the test with CP250, in the test on CP252, in the test with CP256 and in the test on CP262 was “inactive” throughout. For the same molecule, the Potency result with CP265 is “inactive”.

As for `CC(=O)[C@H]1CC[C@H]2[C@@H]3CC[C@H]4C[C@](C)(O)CC[C@]4(C)[C@H]3CC[C@]12C`, the Potency result in the test with ATS95, with C2A, in the test on CP185, in the test on CP191, in the test on CP192 and with CP194 was “inactive” throughout. In addition, the Potency result with CP201, in the test with CP203, in the test with CP211, in the test with CP215, in the test with CP217 and with CP237 was “inactive” each time. Further, the Potency result in the test on CP238, with CP247, in the test with CP250, with CP252, with CP256 and with CP262 was “inactive” each time. For the same molecule, the Potency result in the test with CP265 is “inactive”.

Consider `Oc1cccc2cccnc12`, for which the Potency result in the test with ATS95, in the test with C2A, in the test with CP185, in the test with CP191, in the test on CP192 and in the test with CP194 was “inactive” each time. Also, the Potency entry in the test with CP201, in the test with CP203, in the test with CP211, with CP215, with CP217 and with CP237 was “inactive” each time. The Potency entry in the test with CP238, with CP247, with CP250, in the test with CP252, in the test with CP256 and in the test on CP260 was “inactive” each time. Also, the Potency result with CP262 and with CP265 was “inactive” each time.

`O=C(NC(O)C(Cl)(Cl)Cl)NC(O)C(Cl)(Cl)Cl` (centres undefined): the Potency result in the test with ATS95, with C2A, in the test on CP185, in the test with CP191, with CP192 and in the test on CP194 was “inactive” in each case. Moreover, the Potency entry in the test with CP201, in the test on CP203, in the test on CP211, in the test on CP215, in the test with CP217 and in the test on CP237 was “inactive” throughout. For the same molecule, the Potency result with CP238, in the test on CP247, in the test on CP250, in the test with CP252, with CP256 and in the test with CP260 was “inactive” throughout. The Potency entry in the test on CP262 and with CP265 was “inactive” each time.

As to `CC(C)(C)CC(C)(C)c1ccc(O)cc1`, the Potency entry in the test with ATS95, in the test on C2A, in the test on CP185, in the test on CP191, in the test with CP192 and in the test with CP194 was “inactive” throughout. Also, the Potency result in the test with CP201, in the test on CP203, with CP211, in the test with CP215, in the test with CP217 and with CP237 was “inactive” in each case. The Potency entry in the test on CP238, in the test on CP250, with CP252, in the test with CP256, in the test on CP260 and with CP262 was “inactive” throughout. Also, the Potency entry with CP265 was “inactive”. Further, the Potency in the test on CP247 was 11.2 µM (active).

For the molecule `Oc1ccccc1-c1ccccc1`, the Potency result in the test with ATS95, with C2A, with CP185, in the test on CP191, with CP192 and with CP194 was “inactive” throughout. Also, the Potency entry with CP201, in the test on CP203, in the test on CP211, in the test on CP215, in the test with CP217 and with CP237 was “inactive” throughout. Also, the Potency result with CP238, with CP247, in the test on CP250, in the test on CP252, with CP256 and with CP260 was “inactive” throughout. Moreover, the Potency result in the test with CP262 and with CP265 was “inactive” throughout.

As to `CCCC(C)(COC(N)=O)COC(=O)NC(C)C` (centres undefined), the Potency entry in the test on ATS95, with C2A, with CP185, in the test with CP191, in the test with CP192 and in the test with CP194 was “inactive” in each case. The Potency entry with CP201, in the test on CP203, with CP211, in the test with CP215, in the test with CP217 and in the test with CP237 was “inactive” in each case. Moreover, the Potency entry with CP238, in the test on CP247, in the test with CP250, in the test on CP252, with CP256 and in the test with CP260 was “inactive” throughout. Further, the Potency result with CP262 and in the test with CP265 was “inactive” throughout.

For `CCOP(=S)(OCC)Oc1cc(C)nc(C(C)C)n1`, the Potency result in the test with ATS95, in the test on C2A, with CP185, in the test on CP191, in the test with CP192 and in the test on CP194 was “inactive” in each case. Further, the Potency result with CP201, with CP203, in the test on CP211, with CP215, in the test with CP217 and in the test with CP237 was “inactive” each time. Further, the Potency entry in the test with CP238, with CP247, in the test on CP250, with CP252, in the test with CP256 and in the test on CP260 was “inactive” throughout. Besides, the Potency entry with CP262 and with CP265 was “inactive” throughout.

Consider `CC(C)=CC1C(C(=O)OCc2cccc(Oc3ccccc3)c2)C1(C)C` (centres undefined), for which the Potency entry in the test with ATS95, with C2A, in the test with CP185, in the test on CP191, with CP192 and with CP194 was “inactive” each time. Further, the Potency entry with CP201, with CP203, with CP211, with CP215, in the test with CP217 and in the test with CP237 was “inactive” throughout. For the same molecule, the Potency entry in the test on CP238, with CP247, in the test with CP250, with CP252, in the test with CP256 and in the test with CP262 was “inactive” throughout. Also, the Potency entry with CP265 was “inactive”.

Take `O=C(O)c1ccc2[nH]cc(CCCCN3CC=C(c4ccccc4)CC3)c2c1`: the Potency result with ATS95, with C2A, in the test with CP185, in the test on CP191, with CP192 and with CP194 was “inactive” in each case. The Potency entry with CP201, in the test on CP203, with CP211, with CP215, in the test with CP217 and in the test on CP237 was “inactive” throughout. For the same molecule, the Potency result in the test on CP238, in the test on CP250, in the test on CP252, with CP256, in the test with CP260 and in the test with CP262 was “inactive” in each case. Also, the Potency result in the test on CP265 was “inactive”.

In the case of `CN(C)CCc1ccc(O)cc1`, the Potency entry with ATS95, in the test with C2A, with CP185, in the test with CP191, in the test with CP192 and in the test with CP194 was “inactive” throughout. Moreover, the Potency result with CP201, with CP203, with CP211, with CP215, in the test with CP217 and in the test on CP237 was “inactive” throughout. In addition, the Potency result in the test on CP238, in the test with CP247, in the test with CP250, in the test with CP252, in the test with CP256 and in the test with CP260 was “inactive” throughout. Moreover, the Potency entry in the test on CP262 and in the test with CP265 was “inactive” throughout.

For the molecule `OCCOc1ccccc1`, the Potency result with ATS95, in the test with C2A, in the test with CP185, in the test with CP191, in the test with CP192 and in the test on CP194 was “inactive” in each case. Besides, the Potency entry in the test with CP201, in the test on CP203, with CP211, with CP215, in the test on CP217 and with CP237 was “inactive” each time. In addition, the Potency result in the test with CP238, with CP247, in the test with CP250, in the test with CP252, with CP256 and in the test with CP260 was “inactive” each time. For the same molecule, the Potency result in the test with CP262 and in the test on CP265 was “inactive” in each case.

Turning to `O=C1NCN(c2ccccc2)C12CCN(CC1COc3ccccc3O1)CC2` (centres undefined), the Potency entry in the test with ATS95, in the test with C2A, with CP185, with CP191, in the test on CP192 and in the test on CP194 was “inactive” in each case. In addition, the Potency entry with CP201, with CP203, with CP211, in the test on CP215, in the test with CP217 and in the test with CP238 was “inactive” each time. Moreover, the Potency entry with CP247, in the test with CP250, in the test with CP252, in the test with CP256, in the test with CP262 and in the test on CP265 was “inactive” in each case.

The values are drawn from PubChem BioAssay (NCATS).
